Results filed as inconclusive are left out. Unless noted, calls come from the whole dose curve; as a rule, active = well fitted curve in either direction with a large enough effect (not every such curve was filed as active); inconclusive = small, poorly fitted or top-dose-only effect, or another doubt; inactive = flat fitted curve, though single readings scatter.
Test system: not listed separately
Test: Stat Signaling Pathway (AID 446);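 note: ME-180 cervical cancer cells given 40 pM IL-6 alongside compound; SIE-controlled beta-lactamase reporter measured as 460/530 nm FRET emission ratio; % is set by controls: 0 for no effect and ±100 for the full control effect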
Settings: ME-180 (cervical carcinoma) SIE beta-lactamase reporter, IL-6 stimulated, 5 h; at 17.2 µM (top of the series) unless noted
Method in brief: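 Emission at 460 and 530 nm (excitation 405 nm) reports SIE-controlled beta-lactamase in ME-180 cells. Cells received compound with 40 pM IL-6 for 5 hrs at 37 C; data scaled between 300 pM IL-6 and 125 nM JAK-inhibitor controls.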

activity, negative = inhibition, inactive:
CCOC(=O)CSc1nc(N2CCOCC2)c2c(c1C#N)CC(C)(C)N(C)C2 1.11%
CC1CN(c2oc(-c3cccs3)nc2C#N)CC(C)O1 (stereo not given) 14.9%
Cc1ccc(-c2ccccc2NC(=O)C2C3C=CC(C3)C2C(=O)O)o1 (stereo not given) 11.2%
Nc1ccc2oc(-c3ccccc3Cl)nc2c1 2.57%
CCN=C1SC(C(=O)Nc2ccc(Cl)c(Cl)c2)CC(=O)N1CC (stereo not given) 4.81%
CCCCCSc1nc(O)cc(=O)[nH]1 -6.56%
COC(=O)c1ccc(C2/C(=C(\O)c3cccc(OC)c3)C(=O)C(=O)N2CCCN(C)C)cc1 (stereo not given) 5.36%
CCOC(=O)CNS(=O)(=O)c1cc(-c2nn(C)c(=O)c3ccccc23)ccc1C -5.95%
CCOC(=O)CSc1nc(-c2ccc3c(c2)OCO3)ccc1C#N 4.79%
COC(=O)C(C)Sc1nc2c(c(=O)n(C)c(=O)n2C)n1CCC(C)C (stereo not given) -10.8%
COC(=O)CC1SC(=O)NC1=O (stereo not given) 7.23%
COCCNC(=O)C(C#N)c1nc2ccccc2nc1N1CCN(Cc2ccc3c(c2)OCO3)CC1 (stereo not given) 4.46%
CCN(CC)CCN1C(=O)C(=O)/C(=C(/O)c2c(C)[nH]c(C(=O)OC)c2C)C1c1cccc(OC)c1 (stereo not given) 5.49%
c1ccc(-c2nc(NCC3CCCO3)c3ccccc3n2)nc1 (stereo not given) -6.67%
COc1ccccc1C(=O)Nc1cc(Cl)ccc1O -4.42%
COc1ccc2c(c1)nc(N)n2Cc1ccccc1 -3.55%
Cc1ccc(C(=O)/C=C/Nc2ccccn2)cc1 -4.63%
CN1CCc2c(sc3c2C(=O)NC(c2ccco2)N3)C1 (stereo not given) 23.6%
Cc1cc(NCC2CCCO2)n2c(nc3ccccc32)c1C#N (stereo not given) -2.4%
CCOC(=O)NC1(C(F)(F)F)C(=O)NC(C)=C1C#N (stereo not given) 1.98%
CCCCOc1ccc(C(=O)NCC(=O)NCC(=O)OCC)cc1 -5.03%
CCOCCN(C(=O)COC)c1cccc(OC)c1 6.59%
COC(=O)CSc1nnc2n(-c3ccc(OC)cc3)c(=O)c3c4c(sc3n12)CCCCC4 5.65%
N#C/C(=C\c1c(N2CCC(C(N)=O)CC2)nc2ccccn2c1=O)S(=O)(=O)c1ccccc1 -1.65%
Cn1c(=O)n(CCc2ccccc2)c(=O)c2c1ncn2Cc1ccccc1 -18.1%
Cc1ccc(/C=c2\sc3n(c2=O)CN(c2ccc(Br)cc2)CN=3)o1 0.614%
CCC(NC(=O)Nc1nccs1)(C(F)(F)F)C(F)(F)F -6.36%
CCOC(=O)c1c(CN2CCN(C)CC2)n(C)c2cc(Br)c(OC)cc12 -13%
O=C1CCC(=O)N1CN(Cc1ccco1)CN1C(=O)CCC1=O 0.484%
CCN1C(=O)CC(N2CCN(c3ccc(OC)cc3)CC2)C1=O (stereo not given) 1.34%
C(=N\n1cnnc1)/c1cccc(Oc2ccccc2)c1 -17.8%
Cc1c(/C(O)=C2\C(=O)C(=O)N(CCN(C)C)C2c2cccs2)cnn1-c1ccccc1 (stereo not given) -3.53%
O=S(=O)(O)c1nc2ccccc2n1Cc1ccc(Cl)cc1Cl -9%
CC1(C)CC(=O)C(C2=NC(C)(C)Cc3ccccc32)=C(O)C1 0.129%
COC(=O)c1ccc(C(=O)OC)c(NC(=O)c2cc3ccccc3o2)c1 8.58%
O=C(O)C1CC(=O)n2c(nc3ccccc32)S1 (stereo not given) 6.25%
CC(=O)Nc1cnc2ccccc2n1 7.01%
COc1cc(C(=O)NCC(=O)n2nc(C)cc2C)cc(OC)c1OC 0.715%
c1ccc(-n2ncc3c(N4CCCC4)ncnc32)cc1 -6.73%
Cc1cc(C)c(C#N)c(SCC(=O)NC2CC2)n1 8.05%

Target: Glucocorticoid receptor (Homo sapiens) (UniProt P04150)
Test: GR-GFP Redistribution (AID 450;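 active = compounds whose dose series gives a full or clear partial fitted curve of increased nuclear translocation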; note: potency is the fitted concentration of half-maximal effect)
Settings: U2OS GR-GFP nuclear translocation, laser cytometry, 2 h; series mostly up to 20.6 µM

Glucocorticoid receptor (Homo sapiens), sequence (P04150 whole entry, looked up): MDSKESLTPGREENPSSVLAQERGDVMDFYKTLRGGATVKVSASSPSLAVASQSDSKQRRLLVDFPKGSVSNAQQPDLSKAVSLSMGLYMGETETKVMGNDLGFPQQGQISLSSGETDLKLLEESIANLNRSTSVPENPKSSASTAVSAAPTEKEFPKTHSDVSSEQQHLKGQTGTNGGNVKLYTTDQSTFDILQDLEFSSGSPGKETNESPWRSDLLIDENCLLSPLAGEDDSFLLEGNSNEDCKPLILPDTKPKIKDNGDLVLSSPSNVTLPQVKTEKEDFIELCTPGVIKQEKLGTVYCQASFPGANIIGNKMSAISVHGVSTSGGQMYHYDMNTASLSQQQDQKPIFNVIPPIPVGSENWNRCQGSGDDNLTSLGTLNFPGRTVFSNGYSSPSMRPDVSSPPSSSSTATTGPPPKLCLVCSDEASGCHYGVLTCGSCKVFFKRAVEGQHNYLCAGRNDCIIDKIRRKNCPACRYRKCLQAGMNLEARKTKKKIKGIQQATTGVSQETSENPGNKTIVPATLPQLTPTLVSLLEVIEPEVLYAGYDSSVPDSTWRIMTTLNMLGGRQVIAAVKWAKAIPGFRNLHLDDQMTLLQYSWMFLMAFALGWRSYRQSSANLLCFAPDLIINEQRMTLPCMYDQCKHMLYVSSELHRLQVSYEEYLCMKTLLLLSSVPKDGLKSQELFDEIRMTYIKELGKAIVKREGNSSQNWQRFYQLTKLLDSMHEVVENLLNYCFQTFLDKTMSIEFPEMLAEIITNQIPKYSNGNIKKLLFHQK

Potency, inactive:
CCOC(=O)CSc1nc(N2CCOCC2)c2c(c1C#N)CC(C)(C)N(C)C2 > 20.6 µM
CC1CN(c2oc(-c3cccs3)nc2C#N)CC(C)O1 (stereo not given) > 20.6 µM
Cc1ccc(-c2ccccc2NC(=O)C2C3C=CC(C3)C2C(=O)O)o1 (stereo not given) > 20.6 µM
Nc1ccc2oc(-c3ccccc3Cl)nc2c1 > 20.6 µM
CCN=C1SC(C(=O)Nc2ccc(Cl)c(Cl)c2)CC(=O)N1CC (stereo not given) > 20.6 µM
CCCCCSc1nc(O)cc(=O)[nH]1 > 20.6 µM
COC(=O)c1ccc(C2/C(=C(\O)c3cccc(OC)c3)C(=O)C(=O)N2CCCN(C)C)cc1 (stereo not given) > 20.6 µM
CCOC(=O)CNS(=O)(=O)c1cc(-c2nn(C)c(=O)c3ccccc23)ccc1C > 20.6 µM
CCOC(=O)CSc1nc(-c2ccc3c(c2)OCO3)ccc1C#N > 20.6 µM
COC(=O)C(C)Sc1nc2c(c(=O)n(C)c(=O)n2C)n1CCC(C)C (stereo not given) > 20.6 µM
COC(=O)CC1SC(=O)NC1=O (stereo not given) > 20.6 µM
COCCNC(=O)C(C#N)c1nc2ccccc2nc1N1CCN(Cc2ccc3c(c2)OCO3)CC1 (stereo not given) > 20.6 µM
CCN(CC)CCN1C(=O)C(=O)/C(=C(/O)c2c(C)[nH]c(C(=O)OC)c2C)C1c1cccc(OC)c1 (stereo not given) > 20.6 µM
c1ccc(-c2nc(NCC3CCCO3)c3ccccc3n2)nc1 (stereo not given) > 20.6 µM
COc1ccccc1C(=O)Nc1cc(Cl)ccc1O > 20.6 µM
COc1ccc2c(c1)nc(N)n2Cc1ccccc1 > 20.6 µM
Cc1ccc(C(=O)/C=C/Nc2ccccn2)cc1 > 20.6 µM
CN1CCc2c(sc3c2C(=O)NC(c2ccco2)N3)C1 (stereo not given) > 20.6 µM
Cc1cc(NCC2CCCO2)n2c(nc3ccccc32)c1C#N (stereo not given) > 20.6 µM
CCOC(=O)NC1(C(F)(F)F)C(=O)NC(C)=C1C#N (stereo not given) > 20.6 µM
CCCCOc1ccc(C(=O)NCC(=O)NCC(=O)OCC)cc1 > 20.6 µM
CCOCCN(C(=O)COC)c1cccc(OC)c1 > 20.6 µM
COC(=O)CSc1nnc2n(-c3ccc(OC)cc3)c(=O)c3c4c(sc3n12)CCCCC4 > 20.6 µM
N#C/C(=C\c1c(N2CCC(C(N)=O)CC2)nc2ccccn2c1=O)S(=O)(=O)c1ccccc1 > 20.6 µM
Cn1c(=O)n(CCc2ccccc2)c(=O)c2c1ncn2Cc1ccccc1 > 20.6 µM
Cc1ccc(/C=c2\sc3n(c2=O)CN(c2ccc(Br)cc2)CN=3)o1 > 20.6 µM
CCC(NC(=O)Nc1nccs1)(C(F)(F)F)C(F)(F)F > 20.6 µM
CCOC(=O)c1c(CN2CCN(C)CC2)n(C)c2cc(Br)c(OC)cc12 > 20.6 µM
O=C1CCC(=O)N1CN(Cc1ccco1)CN1C(=O)CCC1=O > 20.6 µM
CCN1C(=O)CC(N2CCN(c3ccc(OC)cc3)CC2)C1=O (stereo not given) > 20.6 µM
C(=N\n1cnnc1)/c1cccc(Oc2ccccc2)c1 > 20.6 µM
Cc1c(/C(O)=C2\C(=O)C(=O)N(CCN(C)C)C2c2cccs2)cnn1-c1ccccc1 (stereo not given) > 20.6 µM
O=S(=O)(O)c1nc2ccccc2n1Cc1ccc(Cl)cc1Cl > 20.6 µM
CC1(C)CC(=O)C(C2=NC(C)(C)Cc3ccccc32)=C(O)C1 > 20.6 µM
COC(=O)c1ccc(C(=O)OC)c(NC(=O)c2cc3ccccc3o2)c1 > 20.6 µM
O=C(O)C1CC(=O)n2c(nc3ccccc32)S1 (stereo not given) > 20.6 µM
CC(=O)Nc1cnc2ccccc2n1 > 20.6 µM
COc1cc(C(=O)NCC(=O)n2nc(C)cc2C)cc(OC)c1OC > 20.6 µM
c1ccc(-n2ncc3c(N4CCCC4)ncnc32)cc1 > 20.6 µM
Cc1cc(C)c(C#N)c(SCC(=O)NC2CC2)n1 > 20.6 µM

— PubChem BioAssay (NCATS)
